Key:
Experiment in all cases: SPOT peptide array binding signal intensity (averaged, normalized) (arbitrary units (background-subtracted, floor 0; scale differs between SH3 domains)); higher = stronger binding of the SH3 domain to the peptide
AgAbp1 = target: AgAbp1
Outline: (§1)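 Peptides were synthetic 15-mers on cellulose membranes, with every cysteine replaced by serine. They were incubated overnight at 4°C with GST-SH3 domains from four yeast species at 10 μg/ml in TBS-based blocking buffer. Binding signal, the replicate-averaged normalized and background-subtracted spot intensity, is in arbitrary units that differ between domains.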

AgBbc1 = target: AgBbc1
Outline: as §1

AgBem1-D1 = target: AgBem1-D1
Outline: as §1

AgBzz1-D1 = target: AgBzz1-D1
Outline: as §1

AgBzz1-D2 = target: AgBzz1-D2
Outline: as §1

AgCyk3 = target: AgCyk3
Outline: as §1

AgFus1 = target: AgFus1
Outline: as §1

AgHof1 = target: AgHof1
Outline: as §1

AgHse1 = target: AgHse1
Outline: as §1

AgLsb1 = target: AgLsb1
Outline: as §1

AgLsb4 = target: AgLsb4
Outline: as §1

AgMyo5 = target: AgMyo5
Outline: as §1

AgNbp2 = target: AgNbp2
Outline: as §1

AgRvs167 = target: AgRvs167
Outline: as §1

AgSho1 = target: AgSho1
Outline: as §1

AgSla1-D1-D2 = target: AgSla1-D1-D2
Outline: as §1

AgSla1-D3 = target: AgSla1-D3
Outline: as §1

CaAbp1-D1 = target: CaAbp1-D1
Outline: as §1

CaAbp1-D2 = target: CaAbp1-D2
Outline: as §1

CaBbc1 = target: CaBbc1
Outline: as §1

CaBem1-D1 = target: CaBem1-D1
Outline: as §1

CaBzz1-D1 = target: CaBzz1-D1
Outline: as §1

CaBzz1-D2 = target: CaBzz1-D2
Outline: as §1

CaCyk3 = target: CaCyk3
Outline: as §1

CaFus1 = target: CaFus1
Outline: as §1

CaHof1 = target: CaHof1
Outline: as §1

CaHse1 = target: CaHse1
Outline: as §1

CaLsb1 = target: CaLsb1
Outline: as §1

CaLsb4 = target: CaLsb4
Outline: as §1

CaMyo5 = target: CaMyo5
Outline: as §1

CaNbp2 = target: CaNbp2
Outline: as §1

CaRvs167 = target: CaRvs167
Outline: as §1

CaRvs167-3 = target: CaRvs167-3
Outline: as §1

CaSho1 = target: CaSho1
Outline: as §1

CaSla1-D1-D2 = target: CaSla1-D1-D2
Outline: as §1

CaSla1-D3 = target: CaSla1-D3
Outline: as §1

ScAbp1 = target: ScAbp1
Outline: as §1

ScBbc1 = target: ScBbc1
Outline: as §1

ScBem1-D1 = target: ScBem1-D1
Outline: as §1

ScBzz1-D1 = target: ScBzz1-D1
Outline: as §1

ScBzz1-D2 = target: ScBzz1-D2
Outline: as §1

ScCyk3 = target: ScCyk3
Outline: as §1

ScFus1 = target: ScFus1
Outline: as §1

ScHof1 = target: ScHof1
Outline: as §1

ScHse1 = target: ScHse1
Outline: as §1

ScLsb1 = target: ScLsb1
Outline: as §1

ScLsb2 = target: ScLsb2
Outline: as §1

ScLsb3 = target: ScLsb3
Outline: as §1

ScLsb4 = target: ScLsb4
Outline: as §1

ScMyo3 = target: ScMyo3
Outline: as §1

ScMyo5 = target: ScMyo5
Outline: as §1

ScNbp2 = target: ScNbp2
Outline: as §1

ScPex13 = target: ScPex13
Outline: as §1

ScRvs167 = target: ScRvs167
Outline: as §1

ScSho1 = target: ScSho1
Outline: as §1

ScSla1-D1-D2 = target: ScSla1-D1-D2
Outline: as §1

ScSla1-D3 = target: ScSla1-D3
Outline: as §1

SpAbp1-D1 = target: SpAbp1-D1
Outline: as §1

SpBbc1 = target: SpBbc1
Outline: as §1

SpBzz1-D1 = target: SpBzz1-D1
Outline: as §1

SpBzz1-D2 = target: SpBzz1-D2
Outline: as §1

SpCyk3 = target: SpCyk3
Outline: as §1

SpHof1 = target: SpHof1
Outline: as §1

SpHof1-2 = target: SpHof1-2
Outline: as §1

SpHof1-3 = target: SpHof1-3
Outline: as §1

SpHse1 = target: SpHse1
Outline: as §1

SpLsb1 = target: SpLsb1
Outline: as §1

SpLsb4 = target: SpLsb4
Outline: as §1

SpMyo1 = target: SpMyo1
Outline: as §1

SpNbp2 = target: SpNbp2
Outline: as §1

SpPex13 = target: SpPex13
Outline: as §1

SpRvs167 = target: SpRvs167
Outline: as §1

SpSla1-D1-D2 = target: SpSla1-D1-D2
Outline: as §1

SpSla1-D3 = target: SpSla1-D3
Outline: as §1

B1: unnamed (peptide)
chain: RVTRKRPREPKSTND
SPOT peptide array binding signal intensity (AgAbp1): 86 | SPOT peptide array binding signal intensity (AgBbc1): 146 | SPOT peptide array binding signal intensity (AgBem1-D1): 322 | SPOT peptide array binding signal intensity (AgBzz1-D1): 18 | SPOT peptide array binding signal intensity (AgBzz1-D2): 31 | SPOT peptide array binding signal intensity (AgCyk3): 3 | SPOT peptide array binding signal intensity (AgFus1): 300 | SPOT peptide array binding signal intensity (AgHof1): 64.5 | SPOT peptide array binding signal intensity (AgHse1): 606 | SPOT peptide array binding signal intensity (AgLsb1): 3 | SPOT peptide array binding signal intensity (AgLsb4): 72 | SPOT peptide array binding signal intensity (AgMyo5): 2.5 | SPOT peptide array binding signal intensity (AgNbp2): 123 | SPOT peptide array binding signal intensity (AgRvs167): 0.667 | SPOT peptide array binding signal intensity (AgSho1): 31 | SPOT peptide array binding signal intensity (AgSla1-D1-D2): 178 | SPOT peptide array binding signal intensity (AgSla1-D3): 7.25 | SPOT peptide array binding signal intensity (CaAbp1-D1): 887 | SPOT peptide array binding signal intensity (CaAbp1-D2): 550 | SPOT peptide array binding signal intensity (CaBbc1): 346 | SPOT peptide array binding signal intensity (CaBem1-D1): 40.5 | SPOT peptide array binding signal intensity (CaBzz1-D1): 134 | SPOT peptide array binding signal intensity (CaBzz1-D2): 174 | SPOT peptide array binding signal intensity (CaCyk3): 169 | SPOT peptide array binding signal intensity (CaFus1): 734 | SPOT peptide array binding signal intensity (CaHof1): 1 | SPOT peptide array binding signal intensity (CaHse1): 35.2 | SPOT peptide array binding signal intensity (CaLsb1): 1.5 | SPOT peptide array binding signal intensity (CaLsb4): 193 | SPOT peptide array binding signal intensity (CaMyo5): 2 | SPOT peptide array binding signal intensity (CaNbp2): 266 | SPOT peptide array binding signal intensity (CaRvs167): 4 | SPOT peptide array binding signal intensity (CaRvs167-3): 79.2 | SPOT peptide array binding signal intensity (CaSho1): 327 | SPOT peptide array binding signal intensity (CaSla1-D1-D2): 146 | SPOT peptide array binding signal intensity (CaSla1-D3): ≤ 0 | SPOT peptide array binding signal intensity (ScAbp1): 50 | SPOT peptide array binding signal intensity (ScBbc1): 88 | SPOT peptide array binding signal intensity (ScBem1-D1): 76 | SPOT peptide array binding signal intensity (ScBzz1-D1): 12 | SPOT peptide array binding signal intensity (ScBzz1-D2): 10 | SPOT peptide array binding signal intensity (ScCyk3): 204 | SPOT peptide array binding signal intensity (ScFus1): 312 | SPOT peptide array binding signal intensity (ScHof1): 2.5 | SPOT peptide array binding signal intensity (ScHse1): 1040 | SPOT peptide array binding signal intensity (ScLsb1): 5.25 | SPOT peptide array binding signal intensity (ScLsb2): 11 | SPOT peptide array binding signal intensity (ScLsb3): 244 | SPOT peptide array binding signal intensity (ScLsb4): 17 | SPOT peptide array binding signal intensity (ScMyo3): 7 | SPOT peptide array binding signal intensity (ScMyo5): 4.75 | SPOT peptide array binding signal intensity (ScNbp2): 378 | SPOT peptide array binding signal intensity (ScPex13): 1.25 | SPOT peptide array binding signal intensity (ScRvs167): 20.3 | SPOT peptide array binding signal intensity (ScSho1): 862 | SPOT peptide array binding signal intensity (ScSla1-D1-D2): 779 | SPOT peptide array binding signal intensity (ScSla1-D3): 15.2 | SPOT peptide array binding signal intensity (SpAbp1-D1): 345 | SPOT peptide array binding signal intensity (SpBbc1): 2.5 | SPOT peptide array binding signal intensity (SpBzz1-D1): 184 | SPOT peptide array binding signal intensity (SpBzz1-D2): ≤ 0 | SPOT peptide array binding signal intensity (SpCyk3): 4.5 | SPOT peptide array binding signal intensity (SpHof1): 222 | SPOT peptide array binding signal intensity (SpHof1-2): 5.5 | SPOT peptide array binding signal intensity (SpHof1-3): 316 | SPOT peptide array binding signal intensity (SpHse1): 298 | SPOT peptide array binding signal intensity (SpLsb1): 11.5 | SPOT peptide array binding signal intensity (SpLsb4): 292 | SPOT peptide array binding signal intensity (SpMyo1): 3 | SPOT peptide array binding signal intensity (SpNbp2): 1040 | SPOT peptide array binding signal intensity (SpPex13): 13 | SPOT peptide array binding signal intensity (SpRvs167): 7.33 | SPOT peptide array binding signal intensity (SpSla1-D1-D2): 1 | SPOT peptide array binding signal intensity (SpSla1-D3): 5

B2: unnamed (peptide)
chain: RRASLFPRDPKRLRP
SPOT peptide array binding signal intensity (CaNbp2): 464 | SPOT peptide array binding signal intensity (CaRvs167): 8.67 | SPOT peptide array binding signal intensity (CaRvs167-3): 80.2 | SPOT peptide array binding signal intensity (CaSho1): 430 | SPOT peptide array binding signal intensity (CaSla1-D1-D2): 87.5 | SPOT peptide array binding signal intensity (CaSla1-D3): ≤ 0 | SPOT peptide array binding signal intensity (ScAbp1): 284 | SPOT peptide array binding signal intensity (ScBbc1): 18.2 | SPOT peptide array binding signal intensity (ScBem1-D1): 173 | SPOT peptide array binding signal intensity (ScBzz1-D1): 30.5 | SPOT peptide array binding signal intensity (ScBzz1-D2): 104 | SPOT peptide array binding signal intensity (ScCyk3): 108 | SPOT peptide array binding signal intensity (ScFus1): 282 | SPOT peptide array binding signal intensity (ScHof1): 4 | SPOT peptide array binding signal intensity (ScHse1): 1890 | SPOT peptide array binding signal intensity (ScLsb1): 14.5 | SPOT peptide array binding signal intensity (ScLsb2): 1 | SPOT peptide array binding signal intensity (ScLsb3): 248 | SPOT peptide array binding signal intensity (ScLsb4): 4.5 | SPOT peptide array binding signal intensity (ScMyo3): 0.5 | SPOT peptide array binding signal intensity (ScMyo5): 2 | SPOT peptide array binding signal intensity (ScNbp2): 308 | SPOT peptide array binding signal intensity (ScPex13): ≤ 0 | SPOT peptide array binding signal intensity (ScRvs167): 16.3 | SPOT peptide array binding signal intensity (ScSho1): 992 | SPOT peptide array binding signal intensity (ScSla1-D1-D2): 1000 | SPOT peptide array binding signal intensity (ScSla1-D3): 20 | SPOT peptide array binding signal intensity (SpAbp1-D1): 152 | SPOT peptide array binding signal intensity (SpBbc1): 7 | SPOT peptide array binding signal intensity (SpBzz1-D1): 609 | SPOT peptide array binding signal intensity (SpBzz1-D2): ≤ 0 | SPOT peptide array binding signal intensity (SpCyk3): 1 | SPOT peptide array binding signal intensity (SpHof1): 184 | SPOT peptide array binding signal intensity (SpHof1-2): 44.5 | SPOT peptide array binding signal intensity (SpHof1-3): 352 | SPOT peptide array binding signal intensity (SpHse1): 420 | SPOT peptide array binding signal intensity (SpLsb1): 4.25 | SPOT peptide array binding signal intensity (SpLsb4): 98 | SPOT peptide array binding signal intensity (SpMyo1): 2 | SPOT peptide array binding signal intensity (SpNbp2): 348 | SPOT peptide array binding signal intensity (SpPex13): 17 | SPOT peptide array binding signal intensity (SpRvs167): 11.3 | SPOT peptide array binding signal intensity (SpSla1-D1-D2): ≤ 0 | SPOT peptide array binding signal intensity (SpSla1-D3): 19
